# Measured values published in the supplement of paper PMC3414501.
# Counter-ions that a name gives are not always drawn. A number with no mark means an inactive call.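 The calls were made as follows: active = score above 5; some higher scores were not called.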
# Tested on: S. cerevisiae SK1 pCDA2-eGFP (USY613), sporulating
# Assay: CDA2-GFP sporulation assay sensitivity score (z-score vs DMSO controls); higher = stronger inhibition of sporulation, active = hit call of the paper
row,Compound,CDA2-GFP sporulation assay sensitivity score
1,"NC1CCN(c2cccc(Cl)n2)CC1 (stock concentration (mM, diluted 1:100): 10)",13.8 (active)
2,"O=C1[C@H]2CCCC[C@H]2C(=O)N1CCCCN1CCN(c2nsc3ccccc23)CC1 [Perospirone hydrochloride] (stock concentration (mM, diluted 1:100): 9.4)",2.69
3,"COCC1=C(C(=O)OC(C)OC(=O)OC(C)C)N2C(=O)[C@@H](NC(=O)/C(=N\OC)c3csc(N)n3)[C@H]2SC1 (stereo partly drawn) [Cefpodoxime proxetil] (stock concentration (mM, diluted 1:100): 7.7)",-0.83
4,"CC(=O)NCCCCCCNC(C)=O [Hexamethylene bisacetamide] (stock concentration (mM, diluted 1:100): 10)",0.71
5,"NC(N)=Nc1nc(CSCC/C(N)=N/S(N)(=O)=O)cs1 [Famotidine] (stock concentration (mM, diluted 1:100): 10)",0.3
6,"CNCC[C@@H](Oc1ccccc1C)c1ccccc1 [Atomexetine hydrochloride] (stock concentration (mM, diluted 1:100): 8.7)",0.57
7,"COc1cc(N)c(Cl)cc1C(=O)NC1CCN(CCCOc2ccc(F)cc2)CC1OC (stereo not drawn) [Cisapride] (stock concentration (mM, diluted 1:100): 10.5)",0.78
8,"CC[N+](C)(CC)CCOC(=O)C(O)(c1ccccc1)C1CCCCC1 (stereo not drawn) [Oxyphenonium bromide] (stock concentration (mM, diluted 1:100): 10)",0.76
